PubChem BioAssay (EPA / NIEHS)
Results filed as inconclusive are left out. The source holds several records for some structures; these can differ, active in one and inactive in another. The source made the active and inactive calls. The calls were made as follows: active = hit-call score of the fitted dose curve at least 0.9, where 1 is the maximum; inconclusive = response in the unintended direction; inactive = score below 0.9.

How the values were obtained:
[1] = biological target: human Ephrin type-A Receptor 2 (EphA2), EPHA2 (gene 1969) (UniProt P29317); experiment: NVS_ENZ_hEphA2: NovaScreen (NVS) Enzymatic Assay for human Ephrin type-A Receptor 2 (EphA2) (AID 2283155)
Outline: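 Cell-free recombinant EphA2 kinase with specific substrate, 1 h, fluorescence with electrophoretic mobility-shift separation of substrate and product. Primary screen at 25 uM in duplicate; hits retested in singleton concentration-response up to 50 uM, referenced to DMSO.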

[2] = biological target: human Ephrin type-A Receptor 1 (EphA1), EPHA1 (gene 2041) (UniProt P21709); experiment: NVS_ENZ_hEphA1: NovaScreen (NVS) Enzymatic Assay for human Ephrin type-A Receptor 1 (EphA1) (AID 2283158);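 also: activity is signal loss versus DMSO meaning EphA1 kinase inhibition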
Outline: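 Cell-free kinase activity with recombinant protein, 1 hour after dosing; product separated by electrophoretic mobility shift, fluorescence read. Primary screen at 25 uM in duplicate; hits run as concentration-response up to 50 uM, relative to DMSO.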

[3] = biological target: human Mitogen-Activated Protein Kinase 1 (MAPK 1), MAPK1 (gene 5594) (UniProt P28482); experiment: NVS_ENZ_hMAPK1: NovaScreen (NVS) Enzymatic Assay for human Mitogen-Activated Protein Kinase 1 (MAPK 1) (AID 2283175)
Outline: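 Cell-free recombinant human MAPK1 enzymatic assay, fluorescence/electrophoretic mobility shift read at 1 h; loss of signal vs DMSO. Primary screen in duplicate at 25 uM; actives (e.g. ≥30% inhibition) run as concentration-response up to 50 uM.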

[4] = biological target: human Ephrin type-B Receptor 2 (EphB2), EPHB2 (gene 2048) (UniProt P29323); experiment: NVS_ENZ_hEphB2: NovaScreen (NVS) Enzymatic Assay for human Ephrin type-B Receptor 2 (EphB2) (AID 2283156)
Outline: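 Recombinant kinase with fluorescent substrate, product separated by electrophoretic mobility shift, read 1 h after dosing. Duplicate 25 uM screen, then singleton concentration-response to 50 uM max; loss of signal versus DMSO.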

[5] = biological target: Histone deacetylase 3 (Homo sapiens) (UniProt O15379); experiment: NVS_ENZ_hHDAC3: NovaScreen (NVS) Enzymatic Assay for human Histone Deacetylase 3 (HDAC3) (AID 2283163)
Outline: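 Recombinant human HDAC3 with fluorescent substrate, 1 h after dosing; product separated from substrate by electrophoretic mobility shift and read by fluorescence. Primary screen at 25 uM in duplicate; actives (e.g. ≥30% inhibition) retested in concentration-response up to 50 uM.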

[6] = biological target: human FYN Proto-Oncogene, Src family Tyrosine Kinase (Fyn), FYN (gene 2534) (UniProt P06241); experiment: NVS_ENZ_hFyn: NovaScreen (NVS) Enzymatic Assay for human FYN Proto-Oncogene, Src family Tyrosine Kinase (Fyn) (AID 2283161)
Outline: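 Recombinant enzyme with fluorescent substrate, product separated by electrophoretic mobility shift; read 1 h after dosing. Duplicate 25 uM single-point screen, actives retested in concentration series; loss of signal vs DMSO.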

[7] = biological target: Collagenase 3 (Homo sapiens) (UniProt P45452); experiment: NVS_ENZ_hMMP13: NovaScreen (NVS) Enzymatic Assay for human Matrix Metalloproteinase-13 (MMP13) (AID 2283182)
Outline: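 Recombinant MMP13 cleaving fluorescent substrate, cell-free, measured 1 h after dosing. Primary duplicate screen at 25 uM; actives tested in concentration-response up to 50 uM; loss of signal relative to DMSO.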

[8] = biological target: human MET Proto-Oncogene, Receptor Tyrosine Kinase (MET), MET (gene 4233) (UniProt P08581); experiment: NVS_ENZ_hMet: NovaScreen (NVS) Enzymatic Assay for human MET Proto-Oncogene, Receptor Tyrosine Kinase (MET) (AID 2283180)
Outline: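 Cell-free MET kinase assay using recombinant protein and fluorescent substrate, with mobility-shift separation; read 1 h after dosing. Primary duplicate at 25 uM; actives in singleton concentration-response to 50 uM maximum. Signal loss versus DMSO.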

[9] = biological target: Protein deacetylase HDAC6 (Homo sapiens) (UniProt Q9UBN7); experiment: NVS_ENZ_hHDAC6: NovaScreen (NVS) Enzymatic Assay for human Histone Deacetylase 6 (HDAC6) (AID 2283164)
Outline: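 Recombinant human HDAC6 with fluorescent substrate, 1 h; product separated from substrate by electrophoretic mobility shift. Primary screen in duplicate at 25 uM; actives retested singly in concentration-response up to 50 uM, fitted relative to DMSO.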

[10] = biological target: human Insulin Receptor (InsR), INSR (gene 3643) (UniProt P06213); experiment: NVS_ENZ_hInsR: NovaScreen (NVS) Enzymatic Assay for human Insulin Receptor (InsR) (AID 2283168)
Outline: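 Fluorescent substrate phosphorylation by recombinant kinase, product resolved by electrophoretic mobility shift, read 1 h after dosing. Screened in duplicate at 25 uM; hits (e.g., 30% inhibition) run in concentration-response to 50 uM; DMSO as baseline.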

[11] = biological target: human Matrix Metalloproteinase-2 (MMP2), MMP2 (gene 4313) (UniProt P08253); experiment: NVS_ENZ_hMMP2: NovaScreen (NVS) Enzymatic Assay for human Matrix Metalloproteinase-2 (MMP2) (AID 2283184)
Outline: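 Cell-free recombinant MMP2 activity with a fluorescent substrate, read 1 h after dosing. Primary screen in duplicate at 25 uM; actives then run in concentration series; loss of signal fitted versus DMSO.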

Chain of human Ephrin type-A Receptor 2 (EphA2), EPHA2 (gene 1969) (P29317 whole entry, looked up): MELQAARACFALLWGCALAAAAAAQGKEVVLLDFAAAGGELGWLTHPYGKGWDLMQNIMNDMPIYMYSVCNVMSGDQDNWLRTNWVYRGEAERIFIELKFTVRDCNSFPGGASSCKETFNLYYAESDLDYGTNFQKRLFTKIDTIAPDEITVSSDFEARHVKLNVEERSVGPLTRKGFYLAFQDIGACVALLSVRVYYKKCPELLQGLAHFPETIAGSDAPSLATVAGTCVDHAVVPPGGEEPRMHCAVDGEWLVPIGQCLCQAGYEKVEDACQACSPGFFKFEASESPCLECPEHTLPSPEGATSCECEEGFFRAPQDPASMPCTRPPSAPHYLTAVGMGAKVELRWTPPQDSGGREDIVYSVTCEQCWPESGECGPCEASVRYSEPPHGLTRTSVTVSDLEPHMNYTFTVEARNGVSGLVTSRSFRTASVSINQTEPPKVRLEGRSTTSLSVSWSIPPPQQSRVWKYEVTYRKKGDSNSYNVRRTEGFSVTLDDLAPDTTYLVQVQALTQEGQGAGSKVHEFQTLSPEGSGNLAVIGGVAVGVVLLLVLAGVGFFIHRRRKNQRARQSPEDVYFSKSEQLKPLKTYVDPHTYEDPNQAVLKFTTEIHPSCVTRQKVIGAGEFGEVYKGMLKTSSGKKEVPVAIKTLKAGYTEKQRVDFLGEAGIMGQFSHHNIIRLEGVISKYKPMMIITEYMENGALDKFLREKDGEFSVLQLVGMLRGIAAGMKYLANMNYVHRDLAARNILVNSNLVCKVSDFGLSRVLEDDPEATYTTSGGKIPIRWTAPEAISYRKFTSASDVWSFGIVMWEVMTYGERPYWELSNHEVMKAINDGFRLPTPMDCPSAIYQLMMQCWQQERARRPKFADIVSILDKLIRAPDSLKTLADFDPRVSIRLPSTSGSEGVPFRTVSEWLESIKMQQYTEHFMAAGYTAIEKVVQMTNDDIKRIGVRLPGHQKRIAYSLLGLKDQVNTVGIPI
Chain of human Ephrin type-A Receptor 1 (EphA1), EPHA1 (gene 2041) (P21709 whole entry, looked up): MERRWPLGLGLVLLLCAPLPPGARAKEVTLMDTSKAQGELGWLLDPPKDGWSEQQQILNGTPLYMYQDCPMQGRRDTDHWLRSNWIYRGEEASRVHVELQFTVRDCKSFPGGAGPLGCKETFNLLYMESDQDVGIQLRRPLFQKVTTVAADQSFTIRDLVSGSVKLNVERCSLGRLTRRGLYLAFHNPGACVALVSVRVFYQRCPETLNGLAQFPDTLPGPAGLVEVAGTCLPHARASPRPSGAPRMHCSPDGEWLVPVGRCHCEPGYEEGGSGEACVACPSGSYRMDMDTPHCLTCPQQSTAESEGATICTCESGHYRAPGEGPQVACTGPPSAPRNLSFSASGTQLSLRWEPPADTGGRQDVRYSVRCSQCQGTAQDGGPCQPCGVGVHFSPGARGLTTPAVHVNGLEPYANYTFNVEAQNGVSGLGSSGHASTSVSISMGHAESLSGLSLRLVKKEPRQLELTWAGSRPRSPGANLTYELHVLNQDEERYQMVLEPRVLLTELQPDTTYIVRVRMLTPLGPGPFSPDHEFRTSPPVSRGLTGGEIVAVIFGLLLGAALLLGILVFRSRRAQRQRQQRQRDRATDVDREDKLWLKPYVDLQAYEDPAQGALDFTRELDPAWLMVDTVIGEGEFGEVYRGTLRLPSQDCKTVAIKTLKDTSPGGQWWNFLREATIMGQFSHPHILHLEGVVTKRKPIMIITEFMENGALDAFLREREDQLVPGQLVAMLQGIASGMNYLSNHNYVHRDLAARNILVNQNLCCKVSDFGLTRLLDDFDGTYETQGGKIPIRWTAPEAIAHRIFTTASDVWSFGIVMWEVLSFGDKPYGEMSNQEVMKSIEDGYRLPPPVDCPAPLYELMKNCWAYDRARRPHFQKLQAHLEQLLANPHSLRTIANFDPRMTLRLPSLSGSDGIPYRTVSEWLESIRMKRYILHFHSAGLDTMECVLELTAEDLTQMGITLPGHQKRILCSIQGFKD
Chain of human Mitogen-Activated Protein Kinase 1 (MAPK 1), MAPK1 (gene 5594) (P28482 whole entry, looked up): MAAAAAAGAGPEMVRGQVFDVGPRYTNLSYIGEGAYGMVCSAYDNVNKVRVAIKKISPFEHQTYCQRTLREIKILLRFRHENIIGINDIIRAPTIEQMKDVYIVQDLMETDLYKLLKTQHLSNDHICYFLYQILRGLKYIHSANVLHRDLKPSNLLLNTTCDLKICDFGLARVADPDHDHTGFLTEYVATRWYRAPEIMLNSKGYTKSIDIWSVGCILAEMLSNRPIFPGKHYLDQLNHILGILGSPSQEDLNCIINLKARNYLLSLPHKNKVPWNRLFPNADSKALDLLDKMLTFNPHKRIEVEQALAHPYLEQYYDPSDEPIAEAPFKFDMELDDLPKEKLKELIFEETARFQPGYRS
Chain of human MET Proto-Oncogene, Receptor Tyrosine Kinase (MET), MET (gene 4233) (P08581 whole entry, looked up): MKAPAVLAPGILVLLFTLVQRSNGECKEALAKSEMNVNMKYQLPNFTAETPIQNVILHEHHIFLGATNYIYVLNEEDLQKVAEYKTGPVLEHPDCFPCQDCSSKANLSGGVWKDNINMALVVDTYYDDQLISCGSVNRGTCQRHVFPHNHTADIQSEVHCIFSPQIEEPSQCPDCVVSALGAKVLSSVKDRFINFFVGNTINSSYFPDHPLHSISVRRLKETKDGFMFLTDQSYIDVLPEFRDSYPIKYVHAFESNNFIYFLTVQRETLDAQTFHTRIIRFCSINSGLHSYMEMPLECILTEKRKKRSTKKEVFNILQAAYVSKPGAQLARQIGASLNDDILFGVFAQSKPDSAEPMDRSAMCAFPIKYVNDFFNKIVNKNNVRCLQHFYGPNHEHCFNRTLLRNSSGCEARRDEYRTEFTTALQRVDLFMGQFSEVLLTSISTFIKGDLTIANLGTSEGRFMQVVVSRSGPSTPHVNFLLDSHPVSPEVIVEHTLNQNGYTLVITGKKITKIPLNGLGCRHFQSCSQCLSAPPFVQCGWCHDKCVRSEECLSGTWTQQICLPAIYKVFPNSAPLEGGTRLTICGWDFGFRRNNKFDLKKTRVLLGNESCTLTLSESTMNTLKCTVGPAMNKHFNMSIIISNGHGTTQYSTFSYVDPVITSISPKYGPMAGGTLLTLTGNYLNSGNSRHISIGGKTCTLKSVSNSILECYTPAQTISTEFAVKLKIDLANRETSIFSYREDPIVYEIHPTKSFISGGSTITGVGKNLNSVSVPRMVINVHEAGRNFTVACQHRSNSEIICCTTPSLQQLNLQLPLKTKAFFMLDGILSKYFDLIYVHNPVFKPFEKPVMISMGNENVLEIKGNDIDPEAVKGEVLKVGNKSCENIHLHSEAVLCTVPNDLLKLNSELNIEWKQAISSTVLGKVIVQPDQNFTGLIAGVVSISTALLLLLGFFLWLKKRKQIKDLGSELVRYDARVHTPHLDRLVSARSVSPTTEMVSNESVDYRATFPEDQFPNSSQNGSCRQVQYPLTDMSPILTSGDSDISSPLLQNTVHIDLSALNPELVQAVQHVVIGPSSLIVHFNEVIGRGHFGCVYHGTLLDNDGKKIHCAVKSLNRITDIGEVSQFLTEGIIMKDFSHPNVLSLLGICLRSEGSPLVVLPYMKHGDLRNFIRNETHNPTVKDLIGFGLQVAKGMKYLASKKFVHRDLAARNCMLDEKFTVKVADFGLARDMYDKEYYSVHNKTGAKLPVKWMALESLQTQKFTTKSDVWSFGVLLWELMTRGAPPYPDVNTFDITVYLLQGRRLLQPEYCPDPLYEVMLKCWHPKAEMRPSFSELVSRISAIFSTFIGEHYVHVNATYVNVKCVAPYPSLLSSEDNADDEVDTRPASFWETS
Chain of human Insulin Receptor (InsR), INSR (gene 3643) (P06213 whole entry, looked up): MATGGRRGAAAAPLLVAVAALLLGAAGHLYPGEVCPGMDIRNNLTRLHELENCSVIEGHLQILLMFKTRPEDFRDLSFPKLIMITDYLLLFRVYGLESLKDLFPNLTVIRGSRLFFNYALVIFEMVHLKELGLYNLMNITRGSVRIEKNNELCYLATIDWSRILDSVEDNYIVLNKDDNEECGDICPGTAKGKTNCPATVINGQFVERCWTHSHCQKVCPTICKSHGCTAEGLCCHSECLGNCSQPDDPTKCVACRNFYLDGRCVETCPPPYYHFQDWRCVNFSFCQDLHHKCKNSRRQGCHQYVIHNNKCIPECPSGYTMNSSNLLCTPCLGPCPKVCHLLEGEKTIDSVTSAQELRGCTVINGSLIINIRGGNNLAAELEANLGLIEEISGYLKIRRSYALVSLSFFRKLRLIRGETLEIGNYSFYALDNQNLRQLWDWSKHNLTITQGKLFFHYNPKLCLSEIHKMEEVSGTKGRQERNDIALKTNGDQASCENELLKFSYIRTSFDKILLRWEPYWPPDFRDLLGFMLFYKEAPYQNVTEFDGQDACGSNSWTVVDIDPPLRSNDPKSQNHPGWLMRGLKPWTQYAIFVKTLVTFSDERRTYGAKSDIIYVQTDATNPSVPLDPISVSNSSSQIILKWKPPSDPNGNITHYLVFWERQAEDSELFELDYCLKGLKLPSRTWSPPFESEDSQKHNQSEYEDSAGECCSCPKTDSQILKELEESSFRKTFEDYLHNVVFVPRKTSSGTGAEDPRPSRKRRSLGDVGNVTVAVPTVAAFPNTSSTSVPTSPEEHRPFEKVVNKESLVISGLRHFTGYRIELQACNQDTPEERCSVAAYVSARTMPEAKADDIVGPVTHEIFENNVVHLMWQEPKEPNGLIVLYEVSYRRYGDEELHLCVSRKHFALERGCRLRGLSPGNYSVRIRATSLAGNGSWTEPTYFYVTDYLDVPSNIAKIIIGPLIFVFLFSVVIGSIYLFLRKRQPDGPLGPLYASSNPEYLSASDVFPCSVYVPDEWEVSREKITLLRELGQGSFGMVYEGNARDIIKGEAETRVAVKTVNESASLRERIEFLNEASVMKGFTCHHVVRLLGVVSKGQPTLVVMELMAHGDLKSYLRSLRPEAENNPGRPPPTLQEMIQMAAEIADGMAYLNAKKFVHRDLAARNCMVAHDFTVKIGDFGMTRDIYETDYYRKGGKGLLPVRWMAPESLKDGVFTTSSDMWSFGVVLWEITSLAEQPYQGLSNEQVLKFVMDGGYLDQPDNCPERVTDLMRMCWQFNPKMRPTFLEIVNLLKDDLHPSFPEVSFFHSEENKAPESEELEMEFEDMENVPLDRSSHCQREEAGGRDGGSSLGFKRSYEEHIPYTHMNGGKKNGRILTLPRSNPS

Question: How did the outcome [1] turn out when O=C(O)c1cc(Oc2ccc(C(F)(F)F)cc2Cl)ccc1[N+](=O)[O-] was run?
Answer: The outcome was “inactive”.

Question: And the outcome [2]?
Answer: The outcome was “inactive”.

Question: How did the AC50 [1] turn out when CN(C)[C@@H]1C(=O)C(C(N)=O)=C(O)[C@@]2(O)C(=O)C3=C(O)c4c(O)cccc4[C@@](C)(O)[C@H]3[C@H](O)[C@@H]12 was run?
Answer: The AC50 was 7.61 µM (active).

Question: What about the outcome [1] of the same compound?
Answer: The outcome was “inactive”.

Question: What about the outcome [2] of the same compound?
Answer: The outcome was “inactive”.

Question: What about the AC50 [3] of the same compound?
Answer: The AC50 was 15 µM (active).

Question: Which results are given for CNc1cnn(-c2cccc(C(F)(F)F)c2)c(=O)c1Cl?
Answer: outcome [4]: inactive; outcome [5]: inactive

Question: What does the source list for CC(C)[C@H](C(=O)O[C@H](C#N)c1cccc(Oc2ccccc2)c1)c1ccc(Cl)cc1?
Answer: outcome [6]: inactive; AC50 [7]: 13 µM (active)

Question: What does the source list for S=C1NCCN1?
Answer: outcome [6]: inactive; outcome [8]: inactive; outcome [7]: inactive

Question: For O=c1ccc(=O)[nH][nH]1, which AC50 [5] is on record?
Answer: Its AC50 is 14.5 µM (active).

Question: How did the AC50 [9] turn out when N#CSCSC#N was run?
Answer: The AC50 was 3.68 µM (active).

Question: How did the outcome [9] turn out when CCOP(=S)(OCC)Oc1cc(C)nc(C(C)C)n1 was run?
Answer: The outcome was “inactive”.

Question: For CCNc1nc(Cl)nc(NC(C)(C)C#N)n1, which outcome [10] is on record?
Answer: Its outcome is “inactive”.

Question: Which outcome [10] does the source give for CCC(=NOC/C=C/Cl)C1=C(O)CC(C2CCOCC2)CC1=O (configuration not stated) here?
Answer: The outcome was “inactive”.

Question: C=C(C)[C@H]1Cc2c(ccc3c2O[C@@H]2COc4cc(OC)c(OC)cc4[C@@H]2C3=O)O1 was tested. Which outcome [3] did it give?
Answer: The outcome was “inactive”.

Question: How did the outcome [8] turn out when CC[C@H](C)[C@H]1O[C@]2(C=C[C@@H]1C)C[C@@H]1C[C@@H](C/C=C(\C)[C@@H](O[C@H]3C[C@H](OC)[C@@H](O[C@H]4C[C@H](OC)[C@@H](NC)[C@H](C)O4)[C@H](C)O3)[C@@H](C)/C=C/C=C3\CO[C@@H]4[C@H](O)C(C)=C[C@@H](C(=O)O1)[C@]34O)O2 was run?
Answer: Its outcome is “inactive”.

Question: Which outcome [11] does the source give for CCOC(=O)CC(SP(=O)(OC)OC)C(=O)OCC (configuration not stated) here?
Answer: Its outcome is “inactive”.

Question: For Cc1ccn2nc(S(=O)(=O)Nc3c(F)cccc3F)nc2n1, which outcome [11] is on record?
Answer: The outcome was “inactive”.
